Assay [1] is described as follows: qHTS assay to identify aromatase inhibitors - cell viability counter screen (AID 743084).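 Note: cells stimulated with testosterone during compound exposure; nearly all actives have a fitted effect of over 55% in size.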 For orientation: In qHTS, concentration-response curves come from the screen itself.
The target in assay [2] is Peroxisome proliferator-activated receptor gamma (Homo sapiens) (UniProt P37231). Nature of the assay: qHTS assay to identify small molecule antagonists of the peroxisome proliferator-activated receptor gamma (PPARg) signaling pathway (AID 743191; calls by dose curve; note: nearly all actives have a fitted effect of over 30% in size; note: potency is the fitted concentration of half-maximal effect). An outline of the steps:
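GeneBLAzer PPARg UAS-bla HEK293H cells carrying a UAS-driven beta-lactamase reporter were plated at 3000 cells/well, preincubated 5 h at 37C, then given compound for 17 h at 37C; LiveBLAzer B/G FRET substrate was read after 1 h at room temperature.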

A short description of assay [3]: qHTS assay to identify small molecule antagonists of the peroxisome proliferator-activated receptor gamma (PPARg) signaling pathway - cell viability counter screen (AID 743194). Note: nearly all actives have a fitted effect of over 55% in size. An outline of the steps:
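PPARg-UAS-bla HEK293H cells were plated, rested 5 h at 37 C, then treated with compounds plus rosiglitazone (50 nM final) for 17 h at 37 C; viability was then read by CellTiter-Glo luminescence after 30 min at room temperature.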

The nature of assay [4]: qHTS assay for small molecule agonists of the antioxidant response element (ARE) signaling pathway (AID 743202; active = well fitted activation curve with a large enough effect in the signal ratio in the repeat runs, not every such curve was filed as active; the % refers to the signal ratio). An outline of the steps:
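Following a 16 h, 37 C exposure of reporter HepG2 cells (ARE-driven beta-lactamase, 2,000 cells/well) to compounds, FRET substrate was applied for 2 h at room temperature and fluorescence intensity recorded.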

Assay [5] in a line: qHTS assay for small molecule agonists of the antioxidant response element (ARE) signaling pathway - cell viability counter screen (AID 743203; calls by dose curve; note: nearly all actives have a fitted effect of over 55% in size; note: potency is the fitted concentration of half-maximal effect). An outline of the steps:
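ATP content via CellTiter-Glo luminescence served as the viability measure. Cells: ARE-bla HepG2, 2,000 per well. Exposure: 16 hrs, 37C/5% CO2.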

Assay [6] is described as follows: qHTS assay for small molecule activators of the heat shock response signaling pathway (AID 743210; active = well fitted activation curve with a large enough effect in the signal ratio in the repeat runs, with a control signal flat, not every such curve was filed as active; the % refers to the signal ratio; note: series mostly up to about 63 µM). An outline of the steps: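 Heat shock element–beta-lactamase HeLa reporter cells; qHTS with compounds for 5 h at 37 C; detection by FRET substrate fluorescence after 2.5 h at RT.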
Assay [7] has as its target Peroxisome proliferator-activated receptor delta (Homo sapiens) (UniProt Q03181). Nature of the assay: qHTS assay to identify small molecule agonists of the peroxisome proliferator-activated receptor delta (PPARd) signaling pathway (AID 743212; calls by dose curve). An outline of the steps:
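Beta-lactamase reporter read by fluorescence (LiveBLAzer B/G FRET, 2 h, room temperature). Test agents, in DMSO, incubated at 37 C with PPARd-bla HEK293H cells.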

Assay [8] can be described thus: qHTS assay to identify small molecule antagonists of the peroxisome proliferator-activated receptor delta (PPARd) signaling pathway - cell viability counter screen (AID 743213). Note: nearly all actives have a fitted effect of over 50% in size. Note: potency is the fitted concentration of half-maximal effect. An outline of the steps:
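HEK293H cells with the PPARd UAS-bla reporter, co-treated 17 h at 37 C with compounds and L165041 (300 nM final), were lysed with CellTiter-Glo. Luminescence indicated viable cell content.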

Assay [9] has as its target Peroxisome proliferator-activated receptor delta (Homo sapiens) (UniProt Q03181). Nature of the assay: qHTS assay to identify small molecule antagonists of the peroxisome proliferator-activated receptor delta (PPARd) signaling pathway (AID 743215; active = well fitted inhibition curve with a large enough effect in the signal ratio in the repeat runs, not every such curve was filed as active; the % refers to the signal ratio;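 note: cells stimulated with agonist L165041 at 300 nM final during compound exposure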; note: potency is the fitted concentration of half-maximal effect). An outline of the steps:
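Here, a reporter line (HEK293H, beta-lactamase under a UAS) measures PPARd signaling. Compounds are tested against agonist L165041 at 300 nM final concentration over 17 h at 37 C, with fluorescence read after substrate.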

For assay [10], the target named is Bile acid receptor (Homo sapiens) (UniProt Q96RI1). Nature of the assay: qHTS assay to identify small molecule antagonists of the farnesoid-X-receptor (FXR) signaling pathway (AID 743217; active = well fitted inhibition curve with a large enough effect in the signal ratio in the repeat runs, not every such curve was filed as active; the % refers to the signal ratio; note: potency is the fitted concentration of half-maximal effect). An outline of the steps: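 Test compounds are pin-transferred onto FXR-bla HEK 293T cells, then chenodeoxycholic acid is added at 50 uM final. After 16 h at 37 °C, LiveBLAzer B/G substrate is applied for 2 h at room temperature and fluorescence read.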
Sequence of Bile acid receptor (Homo sapiens) (Q96RI1 whole entry, looked up): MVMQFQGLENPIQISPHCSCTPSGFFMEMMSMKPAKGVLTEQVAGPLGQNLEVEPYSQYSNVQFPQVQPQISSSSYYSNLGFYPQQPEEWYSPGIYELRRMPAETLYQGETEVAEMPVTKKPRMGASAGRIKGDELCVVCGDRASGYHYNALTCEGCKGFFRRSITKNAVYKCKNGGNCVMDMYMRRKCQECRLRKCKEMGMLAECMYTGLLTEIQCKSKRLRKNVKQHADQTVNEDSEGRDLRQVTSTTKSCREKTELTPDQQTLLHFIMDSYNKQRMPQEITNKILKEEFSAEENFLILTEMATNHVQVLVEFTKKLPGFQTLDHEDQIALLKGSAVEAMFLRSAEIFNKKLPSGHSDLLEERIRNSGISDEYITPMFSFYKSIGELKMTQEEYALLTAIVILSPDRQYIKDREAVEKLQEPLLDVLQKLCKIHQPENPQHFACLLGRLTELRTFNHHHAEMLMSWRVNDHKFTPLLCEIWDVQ

Assay [11] has the same target. Nature of the assay: qHTS assay to identify small molecule agonists of the farnesoid-X-receptor (FXR) signaling pathway (AID 743220; active = well fitted activation curve with a large enough effect in the signal ratio in the repeat runs, not every such curve was filed as active; the % refers to the signal ratio). An outline of the steps:
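FXR-UAS-bla HEK 293T cells carrying a UAS-driven beta-lactamase reporter were plated for 5 h at 37C/5% CO2, then exposed to DMSO-dissolved Tox21 10K compounds for 16 h at 37C. A LiveBLAzer B/G FRET substrate was loaded for 2 h at room temperature before fluorescence reading.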

Assay [12] is described as follows: qHTS assay to identify small molecule antagonists of the farnesoid-X-receptor (FXR) signaling pathway - cell viability counter screen (AID 743221; active = well fitted cell-killing curve with a large enough effect in the repeat runs, not every such curve was filed as active; note: nearly all actives have a fitted effect of over 50% in size; note: potency is the fitted concentration of half-maximal effect). An outline of the steps:
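In GeneBLAzer FXR-UAS-bla HEK 293T cells stimulated with 50 uM chenodeoxycholic acid (final), compounds acted for 16 h at 37 C. Viability was assessed afterwards by CellTiter-Glo luminescence.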

Assay [13] deals with Vitamin D3 receptor (Homo sapiens) (UniProt P11473). Nature of the assay: qHTS assay to identify small molecule antagonists of the vitamin D receptor (VDR) signaling pathway (AID 743223; active = well fitted inhibition curve with a large enough effect in the signal ratio in the repeat runs, not every such curve was filed as active; the % refers to the signal ratio). An outline of the steps:
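Agonist 1alpha,25-dihydroxyvitamin D3 (3 nM in well) was added with each compound to VDR-bla cells preincubated 4 h. Cells stood 16 h at 37C, then FRET substrate 2 h at room temperature; fluorescence intensity recorded.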

For assay [14], the target named is Aryl hydrocarbon receptor (Homo sapiens) (UniProt P35869). Nature of the assay: qHTS assay to identify small molecule that activate the aryl hydrocarbon receptor (AhR) signaling pathway (AID 743085).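 For activation: HG2L7.5c1 human HepG2 liver cells with stably integrated DRE-driven firefly reporter; series mostly up to about 70 µM.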 Note: nearly all actives have a fitted effect of over 15% in size. Note: potency is the fitted concentration of half-maximal effect. An outline of the steps:
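24 h compound exposure, 37C, HepG2-derived HG2L7.5c1 cells with DRE-responsive luciferase. Readouts: fluorescence viability, then luminescence at room temperature after 30 min.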

Assay [15] can be described thus: qHTS assay to identify small molecule that activate the aryl hydrocarbon receptor (AhR) signaling pathway - cell viability counter screen (AID 743086).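 Note: HepG2 liver cells carrying the AhR DRE luciferase reporter; series mostly up to about 70 µM; nearly all actives have a fitted effect of over 45% in size.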 An outline of the steps:
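HepG2-AhR-luc (HG2L7.5c1) cells, 4000/well, were preincubated 5 h at 37C, exposed to compound in qHTS format for 24 hr at 37C, then given CellTiter-Fluor for 30 min; viability was read as fluorescence in the reporter wells.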

Assay [16] has as its target Peroxisome proliferator-activated receptor gamma (Homo sapiens) (UniProt P37231). Nature of the assay: qHTS assay to identify small molecule agonists of the peroxisome proliferator-activated receptor gamma (PPARg) signaling pathway (AID 743094; active = well fitted activation curve with a large enough effect in the signal ratio in the repeat runs, not every such curve was filed as active; the % refers to the signal ratio; note: potency is the fitted concentration of half-maximal effect). An outline of the steps: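 Agonism was assessed in a beta-lactamase reporter system, HEK293H cells with a stably integrated UAS-bla construct under PPARg control; the 17 h treatment at 37C preceded a 1 h room-temperature FRET substrate read.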

The nature of assay [17]: qHTS assay for small molecule activators of the heat shock response signaling pathway - cell viability counter screen (AID 743209). Note: nearly all actives have a fitted effect of over 50% in size. An outline of the steps: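 Compounds dissolved in DMSO were added to overnight-plated HSE-bla HeLa cells and left 5 h at 37 C. Cell viability was quantified by luminescence using CellTiter-Glo.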
For assay [18], the target named is Vitamin D3 receptor (Homo sapiens) (UniProt P11473). Nature of the assay: qHTS assay to identify small molecule agonists of the vitamin D receptor (VDR) signaling pathway (AID 743222; calls by dose curve; note: potency is the fitted concentration of half-maximal effect). An outline of the steps:
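Tox21 cell reporter format: VDR-bla line, 16 h compound exposure in 5% CO2 at 37C, then fluorescence intensity after 2 h with LiveBLAzer B/G FRET substrate.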

Assay [19] can be described thus: qHTS assay to identify small molecule agonists of the peroxisome proliferator-activated receptor delta (PPARd) signaling pathway - cell viability counter screen (AID 743211). Note: nearly all actives have a fitted effect of over 55% in size. Note: potency is the fitted concentration of half-maximal effect. An outline of the steps:
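Luminescent ATP viability assay (CellTiter-Glo, 30 min RT) in UAS-bla HEK293H cells carrying the PPAR delta reporter construct, 3000 cells/well, after a 17 h compound treatment at 37 C.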

Assay [20] can be described thus: qHTS assay to identify small molecule agonists of the farnesoid-X-receptor (FXR) signaling pathway - cell viability counter screen (AID 743218). Note: nearly all actives have a fitted effect of over 45% in size. Note: potency is the fitted concentration of half-maximal effect. An outline of the steps: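 Quantitative HTS counter screen measuring ATP-based viability via CellTiter-Glo luminescence in HEK 293T cells carrying a UAS-driven beta-lactamase reporter, after 16 h compound exposure at 37 C.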

Inconclusive results are not listed. A number with no mark means an inactive call. The source made the active and inactive calls. Unless noted, calls come from the whole dose curve; as a rule, active = well fitted curve in the direction sought with a large enough effect in the repeat runs; inconclusive = weak or mixed curves; inactive = no such curve, though single readings can be large; an effect the other way counts as inactive or inconclusive.

Sequence of Peroxisome proliferator-activated receptor gamma (Homo sapiens) (P37231 whole entry, looked up): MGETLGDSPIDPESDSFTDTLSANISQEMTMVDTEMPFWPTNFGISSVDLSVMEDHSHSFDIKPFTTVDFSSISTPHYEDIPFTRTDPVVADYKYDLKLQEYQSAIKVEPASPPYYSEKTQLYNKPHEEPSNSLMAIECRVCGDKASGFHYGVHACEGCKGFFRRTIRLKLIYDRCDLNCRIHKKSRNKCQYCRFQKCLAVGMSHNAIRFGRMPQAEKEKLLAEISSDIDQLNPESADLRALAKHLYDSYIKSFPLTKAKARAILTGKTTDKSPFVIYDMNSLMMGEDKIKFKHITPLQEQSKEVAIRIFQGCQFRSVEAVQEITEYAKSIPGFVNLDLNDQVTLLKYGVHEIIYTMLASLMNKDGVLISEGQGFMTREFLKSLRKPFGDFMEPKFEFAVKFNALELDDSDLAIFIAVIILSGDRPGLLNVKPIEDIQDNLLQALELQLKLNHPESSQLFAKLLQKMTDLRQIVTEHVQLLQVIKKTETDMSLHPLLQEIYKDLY
Sequence of Vitamin D3 receptor (Homo sapiens) (P11473 whole entry, looked up): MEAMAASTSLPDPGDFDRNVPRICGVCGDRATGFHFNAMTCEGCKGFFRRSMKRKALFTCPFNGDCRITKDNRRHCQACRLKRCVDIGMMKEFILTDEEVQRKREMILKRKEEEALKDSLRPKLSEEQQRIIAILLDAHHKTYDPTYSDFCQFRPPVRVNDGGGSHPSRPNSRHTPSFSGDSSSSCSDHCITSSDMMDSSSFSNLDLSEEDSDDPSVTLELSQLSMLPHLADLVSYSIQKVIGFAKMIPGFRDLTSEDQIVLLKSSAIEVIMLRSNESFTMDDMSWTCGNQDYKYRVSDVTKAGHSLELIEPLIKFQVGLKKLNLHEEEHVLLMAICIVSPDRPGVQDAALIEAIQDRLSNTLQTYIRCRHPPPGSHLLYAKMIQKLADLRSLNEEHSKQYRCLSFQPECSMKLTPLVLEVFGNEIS
Sequence of Peroxisome proliferator-activated receptor delta (Homo sapiens) (Q03181 whole entry, looked up): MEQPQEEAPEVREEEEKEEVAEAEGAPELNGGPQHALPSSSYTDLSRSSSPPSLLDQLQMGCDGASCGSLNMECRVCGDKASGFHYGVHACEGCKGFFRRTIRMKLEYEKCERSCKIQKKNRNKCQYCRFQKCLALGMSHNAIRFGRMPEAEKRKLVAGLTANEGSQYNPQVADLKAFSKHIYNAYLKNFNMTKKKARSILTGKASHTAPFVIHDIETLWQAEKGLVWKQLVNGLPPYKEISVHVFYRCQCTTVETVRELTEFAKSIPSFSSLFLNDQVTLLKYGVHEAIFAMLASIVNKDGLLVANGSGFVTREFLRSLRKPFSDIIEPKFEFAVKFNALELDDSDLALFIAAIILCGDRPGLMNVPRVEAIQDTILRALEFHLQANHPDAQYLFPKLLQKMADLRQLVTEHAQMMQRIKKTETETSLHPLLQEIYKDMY
Sequence of Aryl hydrocarbon receptor (Homo sapiens) (P35869 whole entry, looked up): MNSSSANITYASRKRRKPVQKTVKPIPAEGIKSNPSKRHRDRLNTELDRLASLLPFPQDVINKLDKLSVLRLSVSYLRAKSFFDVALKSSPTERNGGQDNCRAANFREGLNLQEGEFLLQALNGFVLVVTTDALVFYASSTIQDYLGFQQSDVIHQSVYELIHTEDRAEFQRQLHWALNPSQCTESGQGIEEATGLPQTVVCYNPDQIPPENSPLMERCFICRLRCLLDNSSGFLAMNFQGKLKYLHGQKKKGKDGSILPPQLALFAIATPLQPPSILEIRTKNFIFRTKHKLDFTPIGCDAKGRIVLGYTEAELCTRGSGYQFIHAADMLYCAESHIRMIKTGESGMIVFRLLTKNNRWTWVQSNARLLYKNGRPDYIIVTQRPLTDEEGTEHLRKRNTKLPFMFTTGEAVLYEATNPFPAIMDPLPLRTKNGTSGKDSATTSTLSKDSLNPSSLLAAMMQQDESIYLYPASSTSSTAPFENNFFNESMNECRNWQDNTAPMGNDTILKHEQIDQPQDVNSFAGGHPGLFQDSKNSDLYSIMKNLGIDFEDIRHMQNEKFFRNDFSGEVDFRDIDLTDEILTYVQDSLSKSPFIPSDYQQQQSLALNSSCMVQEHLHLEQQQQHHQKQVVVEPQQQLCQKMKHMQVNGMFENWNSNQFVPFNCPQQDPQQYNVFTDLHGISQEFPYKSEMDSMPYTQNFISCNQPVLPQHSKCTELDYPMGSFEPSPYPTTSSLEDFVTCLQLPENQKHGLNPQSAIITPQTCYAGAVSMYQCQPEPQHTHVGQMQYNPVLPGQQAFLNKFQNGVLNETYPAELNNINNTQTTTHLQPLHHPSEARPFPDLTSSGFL

Take `CN(C)C(=O)NC1(c2ccccc2)CCN(CC[C@@]2(c3ccc(F)c(F)c3)CN(C(=O)c3ccccc3)CCO2)CC1`: the Potency result in assay [1], in [2], in [3], in [4], in assay [5] and in assay [6] was “inactive” throughout. Moreover, the Potency result in assay [7], in assay [8], in assay [9], in [10], in assay [11] and in assay [12] was “inactive” in each case. Further, in assay [13], the result was inactive.
With `Cc1nn(C)c(Oc2ccccc2)c1/C=N/OCc1ccc(C(=O)OC(C)(C)C)cc1`, the Potency result in assay [14], in [15], in assay [16], in assay [3], in [17] and in assay [6] was “inactive” throughout. The Potency result in [9], in [11], in assay [12] and in assay [18] was “inactive” in each case.
Turning to `COc1ccc(C(=O)Nc2nc3ccccc3c(NCc3ccccc3)c2C#N)cc1`, the Potency in assay [14] is 7.7 µM (active); in assay [2], 1.74 µM (active). Moreover, the Potency entry in assay [5], in assay [17], in [6], in assay [19], in assay [8] and in [20] was “inactive” in each case. In addition, the Potency result in assay [11] and in [12] was “inactive” in each case.
Consider `CNCCCCOc1ccccc1Cc1ccccc1`, for which the Potency result in assay [1], in assay [16], in assay [3], in [6], in assay [11] and in assay [18] was “inactive” each time. For the same compound, the Potency in [5] was 29.8 µM (active); in assay [19] it was 26.6 µM (active); in assay [8] it was 13.3 µM (active).
For `CCCCCCCCCCCCCCCCCCOS(=O)(=O)O`, the Potency result in assay [14], in [15] and in assay [18] was “inactive” each time. The Potency in [5] is 61.1 µM (active); in assay [19], 49 µM (active); in assay [8], 54.9 µM (active); in assay [20], 34.7 µM (active). Also, in [13], the call was inactive.
Turning to `COC(=O)C1=C(C)NC(COC(N)=O)=C(C(=O)OC(C)C)C1c1cccc(Cl)c1Cl` (stereo not drawn), the Potency entry in [14], in assay [5], in [17], in assay [19], in assay [8] and in assay [12] was “inactive” each time. Besides, the Potency in assay [16] was 21.3 µM (active); in assay [18] it was 29.8 µM (active).
`C=CCOC(=O)CCC1CCCCC1`: the Potency entry in [15], in [16], in assay [2], in assay [3], in [4] and in assay [5] was “inactive” each time. Also, the Potency result in assay [19], in [7], in assay [8], in assay [9], in assay [10] and in assay [20] was “inactive” in each case. The Potency entry in assay [11], in assay [12] and in assay [18] was “inactive” throughout. Besides, in assay [13], the result was inactive.
For the compound `Clc1ccc2c(c1)CCc1cccnc1C2=C1CCNCC1`, the Potency result in assay [14], in assay [2], in assay [3], in assay [6], in assay [7] and in assay [11] was “inactive” throughout. Moreover, in assay [18], the Potency result is “inactive”. Besides, the Potency was 26.6 µM (active) in assay [19]; 15 µM (active) in assay [8]; 29.8 µM (active) in assay [9]; 29.8 µM (active) in assay [10]; 29.8 µM (active) in assay [12].
As for `Cc1cc(N)c2cc(NC(=O)Nc3ccc4nc(C)cc(N)c4c3)ccc2n1`, the Potency entry in [1], in assay [15], in assay [17], in assay [20], in assay [11] and in assay [18] was “inactive” each time. Further, the Potency in [12] was 18.8 µM (active).
